# Rows were chosen to be rich in hits. Some 19% of all compounds tested hit in one or more screens of this group.
# IL1B secr inh: inflammasome signaling inhibition, IL-1 beta readout. THP-1 LPS/ATP IL-1B secretion, AlphaLISA, 16 h; stronger effect = lower value. activity change, % at 57.5 µM. 360,000 compounds, 4.7% hits; in the data active = activity change below about -50%; inconclusive = mostly about -30% to -49%
#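 THP-1 cells pretreated 1 hr with compounds (up to 57.5 uM final), then stimulated with LPS (250 ng/mL final) plus ATP (1.25 mM final); secreted IL-1B measured by AlphaLISA after 16 hr, decreased signal indicating inhibition.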
# TDP1 cell CPT: growth inhibition of DT40 Tdp1-/-;hTDP1 cells with camptothecin (screen for TDP1 inhibitors); 420,000 compounds, 12% hits; AID 686979; Potency, µM (top dose mostly 46.2 µM), for the others: at the top dose activity change, negative = growth inhibition, hits mostly inhibitors; chicken DT40 Tdp1-/-;hTDP1 cells + 20 nM CPT, ATP luminescence, 48 h; note: potency is the fitted concentration of half-maximal effect; nearly all actives have a fitted effect of over 55% in size
#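 Chicken DT40 Tdp1-/- cells complemented with human TDP1, 400 cells/well, exposed to compounds plus 20 nM camptothecin for at least 48 h at 37 C; viability read as ATP content by CellTiter-Glo luminescence.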
# TDP1 cell noCPT: qHTS for Inhibitors of human tyrosyl-DNA phosphodiesterase 1 (TDP1): qHTS in cells in absence of CPT; 420,000 compounds, 15% hits; DT40 Tdp1-/- hTDP1 cells, no CPT, ATP luminescence, 48 h; AID 686978, 2013; Potency, µM (series often up to 46.2 µM), for inactives: at the highest dose activity change, negative = growth inhibition, actives largely listed as inhibitors; note: potency is the fitted concentration of half-maximal effect; nearly all actives have a fitted effect of over 55% in size
#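 Cells were dispensed at 400 per well, compounds added by pin tool, plates incubated ≥48 hr at 37 °C, then CellTiter-Glo added for 30 min at room temperature before luminescence reading. Line: DT40 Tdp1-/- complemented with hTDP1; camptothecin omitted.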
# HT1080-NT tox: kills 2HG-producing HT-1080-NT fibrosarcoma cells; HT-1080-NT fibrosarcoma viability, CellTiter-Glo ATP luminescence, 48 h; Potency, µM (highest dose often 46.1 µM), for the others: at the top dose activity, negative = less viability, hits mostly cytotoxic; 360,000 compounds, 1.6% hits; AID 686970;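 note: NT is the 2HG producing partner of a matched IDH1 knockdown line; potency is the fitted concentration of half-maximal effect; 0% = DMSO-treated cells and -100% = media-only wells without cells; nearly all actives have a fitted effect of over 55% in size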
#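 Viability of the 2HG-overproducing fibrosarcoma line after 48 hours of compound exposure at 37 degrees C was determined by luminescence with CellTiter-Glo, and concentration-effect curves were then fitted and categorized.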
# HT1080 IDH1KD tx: HT-1080 IDH1 knockdown cell toxicity (counter line) | HT-1080 IDH1 knockdown viability, ATP luminescence, 48 h | Potency, µM (top dose mostly 46.1 µM), inactives show at the top dose activity, negative = toxicity, usual class: cytotoxic | 360,000 compounds, 2% hits | AID 686971;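 note: potency is the fitted concentration of half-maximal effect; 0% = DMSO wells and -100% = cell-free medium wells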
#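 CellTiter-Glo luminescence after 48 h compound exposure at 37 degrees C of IDH1-knockdown HT-1080 cells in 5% FBS RPMI. %Activity scaled between DMSO wells and cell-free media wells, with curves fitted and assigned curve classes.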
# Starred values were filed as active, the others as inactive; ? = inconclusive; . = no result given; [ ] = remark or other dose. Unless noted, calls come from the whole dose curve; as a rule, active = well fitted curve in the direction sought with a large enough effect; inconclusive = small, poorly fitted or top-dose-only effect, or another doubt; inactive = no such curve, though single readings can be large; an effect the other way counts as inactive or inconclusive. Unless noted, % is set by controls: 0 for no effect and ±100 for the full control effect.
SMILES,IL1B secr inh,TDP1 cell CPT,TDP1 cell noCPT,HT1080-NT tox,HT1080 IDH1KD tx
Cc1ccccc1C(=O)O/N=C(\N)Cc1cccs1,-61*,?,-22%,?,18µM*
CC1=C(C(=O)OCCOc2ccccc2)C(c2ccsc2)NC(=O)N1C (configuration not stated),-23,?,21µM*,0%,-17%
COc1cccc(N2[C@@H](CC(C)=O)c3ccc(/C=C/C(C)=O)cc3S2(=O)=O)c1,-100*,5.2µM*,5.2µM*,10%,?
COc1cc(C2NC(=O)NC(c3ccccc3)=C2C(C)=O)c(Br)c(Br)c1O (configuration not stated),28,23%,2%,-6%,1%
Cc1cc(C)c(C)c(S(=O)(=O)N(C)C2CCN(C)CC2)c1C,-18,23µM*,16µM*,-1%,-14%
O=C(Nc1ccccc1)OC1CC2CC1C1CCCC21 (configuration not stated),-17,?,?,1%,3%
COc1ccccc1CCNC(=O)CCSc1nc(-c2ccco2)cc(C(F)(F)F)n1,-13,23µM*,?,-6%,-26%
O=C(c1csnn1)N1CCC2(CC1)CN(c1ccccc1)C2,.,16µM*,?,.,.
COC(=O)Nc1c(-c2ccccc2)nc2ccccn12,5,1%,0%,2%,17%
O=C(Nc1ccncc1)Nc1cccc(Cl)c1,-12,?,-23%,-4%,0%
COc1ccc(CCNC(=O)CCc2c(C)nc3c4c(C)cc(C)nc4nn3c2C)cc1OC,.,?,16µM*,.,.
NC(=O)C1CCN(CC(=O)Nc2cccnc2Cl)CC1,-5,7%,-2%,-1%,20%
O=S(=O)(c1ccc(Cl)s1)N1CCN(C/C=C/c2ccccc2)CC1,-11,16µM*,?,-9%,-19%
COc1ccc(C(=O)NCc2nnc(SCC(=O)c3ccc(F)cc3)n2C)cc1OC,2,-16%,-24%,-4%,2%
N#CC(C(=O)NCc1ccccc1)c1nc2ccccc2nc1N1CCCC1 (configuration not stated),9,?,?,-1%,-9%
COc1cccc(CN2CCN(c3nc4nonc4nc3N3CCCCC3)CC2=O)c1,-6,?,?,7%,-1%
COc1ccc(C(C(=O)NC2CCCCC2)N(C(=O)c2sc(C)nc2C)c2ccccc2)cc1 (configuration not stated),28,9%,-24%,6%,0%
Cc1ccc2cc(CN(CC3CCCO3)C(=S)Nc3ccccc3)c(=O)[nH]c2c1C (configuration not stated),-53*,2.9µM*,2.6µM*,?,?
CN(C)C(CNC(=O)c1ccco1)c1cccs1 (configuration not stated),5,4%,2%,3%,10%
CCN(CC)CCNC(=O)C(=O)Nc1cc2c3c(c1)CCN3C(=O)CC2,37,4%,13%,-2%,-2%
O=C(OC1CCOC1=O)c1ccc(Cl)c(S(=O)(=O)N2CCOCC2)c1 (configuration not stated),9,-10%,5%,6%,0%
COc1ccc(-c2cc(C(F)(F)F)nc(S(=O)(=O)CCCC(=O)Nc3ccccc3C(F)(F)F)n2)cc1OC,.,1.2µM*,2.1µM*,.,.
CCN1CCN(CCCNC(=O)c2ccc3c(c2)sc2nc(-c4ccc(C)cc4)cn23)CC1,.,1.3µM*,1.3µM*,.,.
O=C(COC(=O)C1(c2ccccc2F)CCCC1)NCc1ccc2c(c1)OCO2,-73*,?,?,1%,-20%
CC1CN(S(=O)(=O)N2CCOCC2)CCN1S(=O)(=O)N1CCOCC1 (configuration not stated),-7,-16%,-12%,19%,2%
SMILES,IL1B secr inh,TDP1 cell CPT,TDP1 cell noCPT,HT1080-NT tox,HT1080 IDH1KD tx
CSc1nc(N)c2c(n1)N(C)C=NS2(=O)=O,-1,6%,-16%,5%,12%
CCC(=O)/C=C1\Sc2ccc(OC)cc2N1CCO,-17,-26%,-21%,?,26%
Cc1cc(O)c(/C=N/OCc2ccc(Cl)cc2Cl)c(=O)o1,-12,15µM*,?,-20%,-10%
CCOC(=O)c1ccc(N2CCN(c3ccc(F)cc3)CC2)c(NC(=O)Nc2ccc(CC)cc2)c1,.,-8%,-5%,.,.
Cc1cc(Cl)ccc1OCC(=O)NCc1ccncc1,-1,?,?,9%,10%
CCOC(=O)c1ccccc1NC(=O)CN1CCCN(Cc2cc(C)ccc2C)S1(=O)=O,.,21µM*,21µM*,.,.
COc1cc(/C=C/C(=O)N2CCN(C(=O)/C=C/c3cc(OC)c(OC)c(OC)c3)CC2)cc(OC)c1OC,-8,-4%,-16%,19%,15%
c1coc(-c2nc3ccccc3nc2-c2ccco2)c1,?,18µM*,?,-20%,?
